# Assay outcomes (PubChem BioAssay)
# In the library only some 2.6% were active in any assay of this set; here they are far more common.
# PAFAH1B2 FP inh: blocks human PAF acetylhydrolase 1b catalytic subunit 2. inhibition, % at 3.39 µM. P68402. recombinant PAFAH1B2, FP-rhodamine activity probe, fluorescence polarization. 340,000 tested, 1.2% active;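 active means inhibition above the mean of all tested compounds plus 3 SD, cut at about 24% in these data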;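 further: 0% = enzyme with DMSO and 100% = wells lacking PAFAH1B2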
# PKA-R1A activ: PKA-R1A complex activation; activation, % at 11.4 µM; P00514+P68181; 340,000 tested, 0.083% active; PKA-R1A dissociation, Cy5-IP20 fluorescence polarization; scaled: DMSO 0%, 113 µM cGMP 100%;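 active means percent activation above the mean of all tested compounds plus 3 SD, cut at about 19% in these data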;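 further: higher means more PKAc released from R1A so a rise in polarization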
# PAFAH1B3 FP inh: PAFAH1B3 (human) inhibition; Q15102; recombinant PAFAH1B3, FP-rhodamine probe, fluorescence polarization; inhibition, % at 3.39 µM; 340,000 tested, 0.28% active; AID 492972;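 active means inhibition above the screen-wide average of all tested compounds plus 3 SD, cut at about 25% in these data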;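 further: 0% = enzyme with DMSO only and 100% = wells lacking PAFAH1B3 protein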
# pPAFAH inh: inhibitors of human plasma PAF acetylhydrolase (pPAFAH). Q13093. recombinant pPAFAH, FP-rhodamine probe fluorescence polarization. inhibition, % at 3.39 µM. 330,000 tested, 1.5% active;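 active means inhibition above the mean inhibition across the screen plus 3 SD, cut at about 25% in these data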;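 further: inhibitors block binding of the rhodamine activity-based probe so polarization drops; 0% = enzyme with DMSO and 100% = wells lacking pPAFAH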
# PAFAH2 inh: inhibitors of human PAFAH2 | recombinant PAFAH2, FP-rhodamine activity probe, fluorescence polarization | Q99487 | 340,000 tested, 0.99% active | AID 492956 | inhibition, % at 3.39 µM;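 active means inhibition above the mean over all tested compounds plus 3 SD, cut at about 30% in these data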;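 further: inhibitors block probe labeling of enzyme so polarization drops; 0% = enzyme with DMSO and 100% = wells lacking PAFAH2 protein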
# PKA-R2B activ: activates the human PKA-R2B holoenzyme complex; P22694+P31323; PKA-R2B holoenzyme dissociation, Cy5-IP20 fluorescence polarization; R2B truncated from residue 108, S112A mutant; 0% DMSO only, 100% 113 µM cGMP; activation, % at 11.4 µM; 340,000 tested, 0.079% active; AID 504700;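 active means activation above a cutoff set at the mean over all compounds plus 3 SD, cut at about 18% in these data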;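 further: higher means more holoenzyme dissociation and a rise in polarization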
# Target sequence (P31323 whole entry, looked up, other chains not shown, the tested form may be a part): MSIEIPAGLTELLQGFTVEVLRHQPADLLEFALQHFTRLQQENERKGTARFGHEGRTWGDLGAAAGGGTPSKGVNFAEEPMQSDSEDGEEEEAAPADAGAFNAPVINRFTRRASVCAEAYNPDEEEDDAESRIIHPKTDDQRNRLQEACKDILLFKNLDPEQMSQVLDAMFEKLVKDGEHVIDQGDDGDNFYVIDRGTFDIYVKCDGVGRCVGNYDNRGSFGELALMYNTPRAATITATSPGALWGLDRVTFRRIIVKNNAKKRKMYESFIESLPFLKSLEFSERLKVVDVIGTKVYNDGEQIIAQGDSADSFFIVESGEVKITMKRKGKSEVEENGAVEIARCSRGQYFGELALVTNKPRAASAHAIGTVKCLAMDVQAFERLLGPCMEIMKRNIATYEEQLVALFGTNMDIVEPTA
# An asterisk follows results filed as active; nt = no result given.
SMILES,PAFAH1B2 FP inh,PKA-R1A activ,PAFAH1B3 FP inh,pPAFAH inh,PAFAH2 inh,PKA-R2B activ
CC1CN(C(=O)CCC(=O)N2CCN(c3cccc(C(F)(F)F)c3)CC2)c2ccccc2O1 (stereo not drawn),1,-8,2,11,1,-18
NC(=O)C1C(=O)c2ccccc2C1(C[N+](=O)[O-])c1ccccc1 (stereo not drawn),3,-4,9,nt,4,-11
Cc1ccc(N(CC(=O)NCC2CCCO2)C(=O)CCC(=O)Nc2nccs2)cc1 (stereo not drawn),3,1,1,7,10,-6
O=C(Nc1ccccc1Cl)c1cc(=O)c2ccccc2o1,0,0,4,5,-1,14
Cc1ccc(N2CCN(S(=O)(=O)c3ccc4oc(=O)ccc4c3)CC2)cc1Cl,5,-6,6,3,7,-3
CC(C)CNC(=S)NNC(=O)c1csc2c1CCCC2,2,5,7,0,-1,-6
CCN(CC(=O)NCc1ccc(F)cc1)CC(=O)Nc1cc(S(=O)(=O)N(C)C)ccc1C,-3,-13,-2,29*,2,-15
COc1cc([C@@H]2Oc3cc(C4Oc5cc(O)cc(O)c5C(=O)[C@H]4O)ccc3O[C@H]2CO)ccc1O (stereo partly drawn),8,5,25,35*,11,-5
O=C(O)c1ccc(S(=O)(=O)/N=C2\C=C(Nc3ccccc3F)C(=O)c3ccccc32)cc1,58*,-9,61*,19,72*,-4
CCN1C[C@@H]2[C@@H]3C(=O)N(C)C(=O)[C@@H]3[C@](C)(C1=O)N2C(=O)c1ccc(Cl)c(Cl)c1,1,0,-6,nt,-6,2
COc1cccc(/C=N/n2c(N)c(S(=O)(=O)c3cccs3)c3nc4ccccc4nc32)c1OC,-4,6,-3,3,-14,3
O=C(CNC(=O)c1cccc(Br)c1)N/N=C/c1cc(Br)cc(Br)c1O,31*,-2,7,13,11,6
CC(C)CNC(=O)COC(=O)c1ccc2c(c1)C(=O)N(Cc1ccco1)C2=O,0,8,0,27*,5,-6
Clc1ccc2c(N/N=C/c3ccccc3Br)ccnc2c1,-5,0,2,-1,-6,6
COc1ccccc1CNC(=O)CN1C(=O)NC2(CCCC2)C1=O,2,-3,13,-1,5,4
Cc1ccc(C)c(Cn2nnc3c(=O)[nH]c(C(=O)NCC4CCCO4)nc32)c1 (stereo not drawn),67*,3,2,0,2,4
CC12CCC(C1)C(C)(C)C2NS(=O)(=O)c1ccc(F)cc1 (stereo not drawn),26*,-12,5,-2,4,2
O=C(CN1C(=O)c2ccc([N+](=O)[O-])cc2C1=O)NCc1ccc(C(=O)O)cc1,0,-7,9,1,2,-3
O=C(CCN1CCN(S(=O)(=O)c2ccc(Br)cc2)CC1)Nc1ccccc1F,25*,-9,8,5,-5,-17
COc1ccc(NS(=O)(=O)c2ccc(NC(=O)c3ccc(CN4CCOCC4)cc3)cc2)cc1,-4,-9,5,21,-7,-5
c1ccc2cc(-c3cc4ccccn4c3)ccc2c1,5,4,9,28*,15,-10
N#Cc1c(SCC(N)=O)nsc1SCc1ccc(Cl)cc1,30*,7,6,2,-3,6
CCC(=O)Nc1ccc(S(=O)(=O)Nc2cccc(C)c2)cc1OC,2,4,10,30*,7,6
Fc1cccc(/C=N/n2c(C3CCCCC3)n[nH]c2=S)c1,12,5,8,3,6,3
CCCCCCC[C@@H](C/C=C/CCC(=O)O)OC,10,6,8,11,0,4
SMILES,PAFAH1B2 FP inh,PKA-R1A activ,PAFAH1B3 FP inh,pPAFAH inh,PAFAH2 inh,PKA-R2B activ
COc1cc2c(c(OC)c1OC)-c1ccc(SC)c(=O)cc1C(NC=O)CC2 (stereo not drawn),3,-2,2,nt,23,0
O=C(Nc1ccc(N2CCOCC2)cc1)c1ccc2nc(-c3ccco3)c(-c3ccco3)nc2c1,0,-5,-2,16,0,2
CCc1sc(C(=O)Nc2ccc3c(c2)OCO3)cc1C,6,-1,18,25*,17,-5
O=C1C=C(c2cccc3c2sc2ccccc23)C[C@@H](c2ccc(Cl)cc2)C1,1,2,1,-8,-1,-8
COc1ccc(OC)c(Nc2nc(NCc3ccco3)c3ccccc3n2)c1,3,-5,13,25*,-1,-10
C/C(=N\OC(=O)c1ccc(OC(C)C)cc1)c1ccc(C)c(C)c1,0,-6,4,28*,23,-11
CN(C)c1ccc(N=Cc2nc(-c3ccccc3)oc2OC(=O)c2ccccc2)cc1,4,-14,0,-2,5,-7
CCC(=O)Nn1cnc2c(c1=O)C1(CCCCC1)Cc1ccccc1-2,33*,5,4,-2,-4,-13
Cc1ccc2nc(N(CCN(C)C)C(=O)C3CCN(S(=O)(=O)c4cccs4)CC3)sc2c1,nt,5,nt,nt,nt,6
CCOCCCNC(=O)c1c[nH]c2ccc(OCC)cc2c1=O,5,-7,2,-2,-2,-9
O=C(OCC(=O)N1CCC(c2ccccc2)=N1)c1ccc([N+](=O)[O-])s1,15,-13,16,25*,21,-14
FC(F)(F)c1nc2nc(Cl)c(Cl)nc2n1CCCN1CCOCC1,nt,-6,nt,nt,nt,-4
C=CCC[C@H](Cc1ccc(F)cc1)C(=O)O[C@H](CNC(=O)[C@@H](CC=C)CC(=O)N(CCO)Cc1ccccc1)c1ccccc1,27*,-2,5,19,6,-4
COc1ccccc1Cn1c(-c2ccccc2OC)nc2ccccc21,-1,-7,1,27*,-3,-14
CC12CC3CC(C)(C1)CC(C(=O)Nc1nncs1)(C3)C2,28*,0,-1,3,-8,-1
CCOC(=O)C1=C(O)/C(=C\c2ccc(CNS(=O)(=O)c3ccc(Br)cc3)o2)N=C1C,8,3,10,28*,-3,-6
Cc1ccc(/C(O)=C/C(=O)C(=O)NC23CC4CC(CC(C4)C2)C3)cc1,4,1,3,-2,20,0
Nc1ccc2ccc(O)cc2c1,11,-8,3,nt,4,-2
CSc1nc2c(cnn2-c2ccccc2)c(=O)n1N,-3,-15,1,5,1,-1
N#Cc1c(SCC(N)=O)nsc1SCc1ccccc1Cl,5,-14,0,19,3,-10
Cc1nn(-c2ccccc2)c(Cl)c1/C=C1\SC(=S)N(CCCCCC(=O)O)C1=O,3,-2,12,28*,7,13
